FAS TE block: inhibitors of human fatty acid synthase thioesterase domain | P49327 | recombinant FAS-TE, OMFH fluorogenic substrate, fluorescence endpoint | inhibition, % at 15 µM | 0.67% of 360,000 active;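 active means compounds whose normalised, plate-corrected inhibition of enzyme fluorescence in the single-dose primary screen is 50% or more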;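 further: 0% = DMSO with enzyme and 100% = substrate without enzyme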
ADAM10 inh: inhibits human ADAM10; O14672; recombinant ADAM10, EDANS/DABCYL FRET peptide cleavage, 3 h; inhibition, % at 7 µM; 0.62% of 370,000 active; AID 720582;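 active means inhibition above a per-campaign cutoff equal to the mean of compounds falling between control-based bounds plus 3 SD, cut at about 20% in these data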;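 further: 0% = DMSO wells while the 100% control is not disclosed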
ADAM17 inh: inhibitors of human ADAM17. P78536. recombinant ADAM17, EDANS/DABCYL FRET peptide cleavage. inhibition, % at 6.95 µM. 0.83% of 370,000 active. AID 720648;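 active means inhibition above the mean of compounds lying between control limits plus 3 SD, set per campaign, cut at about 8.5% in these data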;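 further: 0% = DMSO-only wells as the low control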
NR3A LBD binder: NR3A (human) ligand-binding domain modulation | NR3A LBD differential scanning fluorimetry, Tm shift; 0% = protein alone, 100% = glycine-bound protein | Tm shift relative to glycine control, % at 25 µM | 2.5% of 340,000 active | AID 1259313;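 active means melting temperature shift of at least 10% of the positive control shift, at one fixed dose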
sPLA2-III inh: Inhibits HGIII-sPLA2 liposome hydrolysis, primary screen; QFRET BODIPY PC-A2 liposome hydrolysis, fluorescence; inhibition, % at 12.2 µM; 0.56% of 370,000 active; AID 743126;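 active means inhibition above mean plus 3 SD of compounds lying within the high and low control bounds, cut at about 19% in these data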;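 further: 0% = median of test compound wells and 100% = no enzyme DMSO wells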
Target sequence (Q9NZ20 whole entry, looked up): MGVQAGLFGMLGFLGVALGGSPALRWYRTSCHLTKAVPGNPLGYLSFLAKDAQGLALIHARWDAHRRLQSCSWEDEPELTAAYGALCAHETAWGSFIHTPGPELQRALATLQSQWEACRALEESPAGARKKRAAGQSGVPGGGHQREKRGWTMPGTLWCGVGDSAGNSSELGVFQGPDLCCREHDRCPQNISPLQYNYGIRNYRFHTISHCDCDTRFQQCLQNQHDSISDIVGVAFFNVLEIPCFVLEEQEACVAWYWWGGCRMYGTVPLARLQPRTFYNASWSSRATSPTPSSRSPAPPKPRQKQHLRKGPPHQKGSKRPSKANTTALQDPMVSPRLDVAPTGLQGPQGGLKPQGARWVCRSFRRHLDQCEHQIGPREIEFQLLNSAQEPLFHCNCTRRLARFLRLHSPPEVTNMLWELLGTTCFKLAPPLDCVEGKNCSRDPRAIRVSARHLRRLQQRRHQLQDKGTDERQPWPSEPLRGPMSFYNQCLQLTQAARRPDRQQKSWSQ
The depositor's hits bear a star. Shown are actives, neighbours in structure and some others; about 4.3% of the full set was active somewhere.

For COc1cccc(Nc2nc3ccc(OC)cc3s2)c1 the results were FAS TE block 19.7, ADAM10 inh 6.1, ADAM17 inh 1.5, NR3A LBD binder 28.6* and sPLA2-III inh -23.0.
Cc1c(/C=N/NC(=O)c2ccccc2O)c2ccccn2c1C(=O)c1ccc(F)cc1 was read as FAS TE block 14.1, ADAM10 inh -7.9, ADAM17 inh 0.4, NR3A LBD binder 14.4* and sPLA2-III inh -11.7.
For COC(=O)c1cn[nH]c1NC(=S)Nc1ccc(Cl)c(Cl)c1 the results were FAS TE block -166.6, ADAM10 inh 2.2, ADAM17 inh -1.3, NR3A LBD binder 11.4* and sPLA2-III inh -13.2.
`NS(=O)(=O)c1ccc(NC(=O)c2cc(-c3cc(Cl)ccc3O)n[nH]2)cc1` gave FAS TE block 7.1, ADAM10 inh -4.9, ADAM17 inh -1.7, NR3A LBD binder 33.6* and sPLA2-III inh -21.8.
Clc1ccc2[nH]cc(-c3nnnn3-c3ccc4ccccc4c3)c2c1 was read as FAS TE block 9.8, ADAM10 inh 5.0, ADAM17 inh 1.9, NR3A LBD binder 29.2* and sPLA2-III inh -12.5.
O=C(Nc1cccc(-c2nc3ccccc3o2)c1)c1cccnc1 was read as FAS TE block 4.7, ADAM10 inh -0.9, ADAM17 inh -1.2, NR3A LBD binder -2.0 and sPLA2-III inh -10.0.
Screening c1ccc(Nc2nnc(-c3cccc4ccccc34)o2)cc1 returned FAS TE block -2.5, ADAM10 inh -11.6, ADAM17 inh -3.7, NR3A LBD binder 14.8* and sPLA2-III inh 2.1.
CN1CCN(CC(O)COc2ccc(OCC(O)CN3CCN(C)CC3)cc2)CC1 (configuration not stated) was read as FAS TE block -7.4, ADAM10 inh -8.3, ADAM17 inh -5.8, NR3A LBD binder -2.8 and sPLA2-III inh 0.2.
For Cc1[nH]n(-c2ccccc2)c(=O)c1N=Nc1c(O)cc(S(=O)(=O)N(C)C)c2ccccc12 the results were FAS TE block 31.7, ADAM10 inh 1.7, ADAM17 inh -4.3, NR3A LBD binder 3.1 and sPLA2-III inh 31.4*.
`CCOC(=O)c1sc2nc(-c3cccnc3)ccc2c1N` gave FAS TE block 4.8, ADAM10 inh -1.5, ADAM17 inh -5.9, NR3A LBD binder 19.6* and sPLA2-III inh -2.7.
For COC(=O)c1ccccc1CSc1nsc(/C=C/N(C)C)c1C#N the results were FAS TE block 20.1 and NR3A LBD binder 16.0*.
O=C(Nc1cccc(Cl)c1)C1C2CCC3C(CCC21)C3(Cl)Cl (configuration not stated) was read as FAS TE block 34.8, ADAM10 inh 14.0, ADAM17 inh 7.4, NR3A LBD binder 14.0* and sPLA2-III inh -6.9.
Cc1cc(NC(=S)N(CCCN2CCOCC2)Cc2ccco2)ccc1Cl was read as FAS TE block 19.7, ADAM10 inh 0.2, ADAM17 inh -1.5, NR3A LBD binder 13.4* and sPLA2-III inh 8.3.
For Cc1ccc(C(=O)Nc2ccc(Br)c(C(F)(F)F)c2)cc1 the results were FAS TE block 34.0, ADAM10 inh 19.1, ADAM17 inh 7.1, NR3A LBD binder 10.3* and sPLA2-III inh 3.1.
Screening Cc1cc(N/N=C/c2ccc(F)cc2)nc(NCc2ccccc2)n1 returned FAS TE block 11.3, ADAM10 inh 4.8, ADAM17 inh -0.9, NR3A LBD binder 35.2* and sPLA2-III inh -8.3.
O=[N+]([O-])c1cccc(N/N=C/c2cccc3ccccc23)c1 was read as FAS TE block 40.8, ADAM10 inh 1.3, ADAM17 inh 3.1, NR3A LBD binder 24.5* and sPLA2-III inh 11.2.
For CCCC(=O)OC12CCCN(C1)/C(=C/c1cccc(Cl)c1)C2 (configuration not stated) the results were ADAM10 inh -7.6, ADAM17 inh -1.5 and sPLA2-III inh 1.9.
For O=C(NNC(=S)Nc1ccc(F)c(Cl)c1)C1CC1 the results were FAS TE block -5.8, ADAM10 inh -8.0, ADAM17 inh -4.3, NR3A LBD binder 1.9 and sPLA2-III inh 8.8.
For COC(=O)[C@]12C[C@H](CC(=O)N3CCN(C(=O)C4CC4)CC3)C(=O)N(Cc3ccco3)C1=C[C@H](COCc1ccccc1)O[C@@H]2C the results were ADAM10 inh -4.8, ADAM17 inh -3.7 and sPLA2-III inh 5.3.
`COCCN1C(=O)C2=C(C1=O)C1N(C)c3ccccc3[C@@]13C[C@@H](CO)N(S(=O)(=O)c1ccc(OC)cc1)C3=N2` (some centres not stated) gave ADAM10 inh 3.5, ADAM17 inh -0.1 and sPLA2-III inh -9.9.
CCOC(=O)c1cccc(NC(=O)c2ccc3c(c2)OCO3)c1 was read as FAS TE block 3.1, ADAM10 inh -4.1, ADAM17 inh -2.3, NR3A LBD binder 1.4 and sPLA2-III inh 1.1.
NC(=NCCc1c[nH]c2ccccc12)NC(=O)c1ccc(Cl)cc1 was read as FAS TE block -7.6, ADAM10 inh 19.1, ADAM17 inh 3.0, NR3A LBD binder 23.8* and sPLA2-III inh -107.2.
Screening c1ccc(Cn2c(SC3CCCCC3)nnc2-c2cccnc2)cc1 returned ADAM10 inh 1.2, ADAM17 inh -2.6 and sPLA2-III inh 2.2.
For COc1ccc(NC(=O)c2ccc3[nH]c(C)c(C)c3c2)c(OC)c1 the results were FAS TE block 3.3, ADAM10 inh -14.3, ADAM17 inh -2.2, NR3A LBD binder 14.8* and sPLA2-III inh -39.0.
CCn1cc(S(=O)(=O)CC(=O)Nc2cccc(C)c2)c2ccccc21 was read as FAS TE block -3.7, ADAM10 inh 4.9, ADAM17 inh 1.3, NR3A LBD binder -1.0 and sPLA2-III inh -10.9.
`COC(=O)N1C[C@H](OCCCOCc2ccccc2)[C@H]2C[C@@H]1c1ccccc1O2` gave ADAM10 inh -2.2, ADAM17 inh -2.9 and sPLA2-III inh -4.3.
`CCCC1CCC2(CCCN2CCOC(=O)Nc2ccc(F)cc2)CC1` (configuration not stated) gave ADAM10 inh -2.6, ADAM17 inh -3.6 and sPLA2-III inh -18.6.
Screening COc1ccc(C(=O)/C=C/c2cn(CN3CCN(C)CC3)c3ccccc23)cc1 returned FAS TE block -4.9 and NR3A LBD binder 35.6*.
Screening COCCCNC(=O)CN1C(=O)C2CCCCN2C(=O)c2ccccc21 (configuration not stated) returned ADAM10 inh -11.0, ADAM17 inh -2.7 and sPLA2-III inh 15.0.
For O=C(CN1c2ccccc2Sc2ccccc21)N/N=C/c1ccc(Cl)cc1 the results were FAS TE block 43.7, ADAM10 inh 1.8, ADAM17 inh -1.3, NR3A LBD binder 11.1* and sPLA2-III inh -3.2.
`COC(=O)[C@H](C)N(Cc1cn(Cc2ccccc2)nn1)S(=O)(=O)c1ccccc1Br` gave ADAM10 inh 8.7, ADAM17 inh 4.2 and sPLA2-III inh -0.4.
Screening COc1ccc(Nc2nc3ccccc3s2)cc1 returned FAS TE block 10.7, ADAM10 inh 12.7, ADAM17 inh 2.7, NR3A LBD binder 28.6* and sPLA2-III inh -2.7.
